Data: PubChem BioAssay AID1159580 (chemical genetic matrix, 2015)
“And” between values parts separate entries of the source, which are not always exact repeats. Equal values may be shown once. The campaign covered roughly 5,500 compounds. About 2,000 (36%) were called active. Roughly 18% stayed inconclusive and do not appear here. No stated cut-off is given here; in the data, active means normalized growth mostly below about 0.91 (no sharp cut-off); inconclusive means no clear call, values can overlap the other calls; inactive means mostly above about 0.92. The list shows a part of the results.

Experiment: chemical genetic growth profiling, strain panel (AID 1159580);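 further: tested at 20 µM; growth read once vehicle control cultures reached saturation at 30 °C; 1 = growth at the plate median or of vehicle wells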
Details: growth OD

Measured: normalized growth

CCCCCCCCC(=O)NCc1ccc(O)c(OC)c1
inactive: S. cerevisiae deletion strains, locus YJR075W, strain HOC1, stronger effect = lower value 0.989 and 0.961 | S. cerevisiae deletion strains, locus YKL009W, strain mrt4, stronger effect = lower value 0.955 | S. cerevisiae deletion strains, locus YKL068W, stronger effect = lower value 0.986 | S. cerevisiae deletion strains, locus YKL085W, strain MDH1 (second series), stronger effect = lower value 0.987 | S. cerevisiae deletion strains, locus YKL085W, strain MDH1, stronger effect = lower value 0.987 | S. cerevisiae deletion strains, locus YKL160W, strain elf1, stronger effect = lower value 0.985 | S. cerevisiae deletion strains, locus YKL190W, strain CNB1, stronger effect = lower value 0.999 | S. cerevisiae deletion strains, locus YKR001C, strain vps1, stronger effect = lower value 0.983 | S. cerevisiae deletion strains, locus YKR026C, strain gcn3, stronger effect = lower value 0.979 | S. cerevisiae deletion strains, locus YKR091W, strain srl3, stronger effect = lower value 0.999 | S. cerevisiae deletion strains, locus YLL001W, strain dnm1, stronger effect = lower value 1 | S. cerevisiae deletion strains, locus YLL026W, stronger effect = lower value 1 | S. cerevisiae deletion strains, locus YLL041C, strain sdh2, stronger effect = lower value 1 | S. cerevisiae deletion strains, locus YLR027C, strain aat2, stronger effect = lower value 1.01 | S. cerevisiae deletion strains, locus YLR039C, strain RIC1, stronger effect = lower value 1 | S. cerevisiae deletion strains, locus YLR058C, strain SHM2, stronger effect = lower value 0.984 | S. cerevisiae deletion strains, locus YLR102C, strain apc9, stronger effect = lower value 0.987 | S. cerevisiae deletion strains, locus YLR113W, strain HOG1, stronger effect = lower value 1.01 | S. cerevisiae deletion strains, locus YLR221C, strain rsa3, stronger effect = lower value 1.01 | S. cerevisiae deletion strains, locus YLR258W, strain gsy2, stronger effect = lower value 0.989 | S. cerevisiae deletion strains, locus YLR262C, strain YPT6 (second series), stronger effect = lower value 1.02 | S. cerevisiae deletion strains, locus YLR262C, strain YPT6, stronger effect = lower value 1.01 | S. cerevisiae deletion strains, locus YLR268W, strain sec22, stronger effect = lower value 0.97 | S. cerevisiae deletion strains, locus YLR320W, strain mms22, stronger effect = lower value 0.997 | S. cerevisiae deletion strains, locus YLR330W, strain CHS5, stronger effect = lower value 0.985 | S. cerevisiae deletion strains, locus YLR342W, strain FKS1 (second series), stronger effect = lower value 0.966 | S. cerevisiae deletion strains, locus YLR342W, strain FKS1, stronger effect = lower value 1.03 | S. cerevisiae deletion strains, locus YLR357W, strain rsc2, stronger effect = lower value 1.12 | S. cerevisiae deletion strains, locus YLR370C, strain arc18, stronger effect = lower value 0.993 | S. cerevisiae deletion strains, locus YLR371W, strain rom2, stronger effect = lower value 0.985 | S. cerevisiae deletion strains, locus YLR384C, strain iki3, stronger effect = lower value 1 | S. cerevisiae deletion strains, locus YLR418C, strain cdc73, stronger effect = lower value 0.989 | S. cerevisiae deletion strains, locus YML016C, strain PPZ1, stronger effect = lower value 0.978 | S. cerevisiae deletion strains, locus YML032C, strain rad52, stronger effect = lower value 0.97 | S. cerevisiae deletion strains, locus YML120C, strain ndi1, stronger effect = lower value 0.992 | S. cerevisiae deletion strains, locus YML124C, strain tub3, stronger effect = lower value 0.975 | S. cerevisiae deletion strains, locus YMR058W, strain fet3, stronger effect = lower value 1 | S. cerevisiae deletion strains, locus YMR078C, strain ctf18, stronger effect = lower value 0.977 | S. cerevisiae deletion strains, locus YMR125W, strain sto1, stronger effect = lower value 1.05 | S. cerevisiae deletion strains, locus YMR129W, stronger effect = lower value 1.02 | S. cerevisiae deletion strains, locus YMR205C, strain PFK2, stronger effect = lower value 0.961 | S. cerevisiae deletion strains, locus YMR223W, strain ubp8, stronger effect = lower value 0.965 | S. cerevisiae deletion strains, locus YMR231W, strain pep5, stronger effect = lower value 1.01 | S. cerevisiae deletion strains, locus YMR263W, strain SAP30, stronger effect = lower value 0.998 | S. cerevisiae deletion strains, locus YMR307W, strain GAS1, stronger effect = lower value 1.07 and 0.979 | S. cerevisiae deletion strains, locus YNL067W, strain RPL9B, stronger effect = lower value 0.995 | S. cerevisiae deletion strains, locus YNL071W, strain lat1, stronger effect = lower value 0.976 | S. cerevisiae deletion strains, locus YNL128W, strain TEP1, stronger effect = lower value 0.999 and 0.969 | S. cerevisiae deletion strains, locus YNL153C, strain GIM3, stronger effect = lower value 0.997 | S. cerevisiae deletion strains, locus YNL175C, strain NOP13, stronger effect = lower value 0.972 | S. cerevisiae deletion strains, locus YNL183C, strain NPR1, stronger effect = lower value 0.93 | S. cerevisiae deletion strains, locus YNL197C, strain WHI3, stronger effect = lower value 0.963 | S. cerevisiae deletion strains, locus YNL209W, strain ssb2, stronger effect = lower value 0.995 | S. cerevisiae deletion strains, locus YNL224C, strain SQS1, stronger effect = lower value 0.984 | S. cerevisiae deletion strains, locus YNL233W, strain BNI4, stronger effect = lower value 0.988 | S. cerevisiae deletion strains, locus YNL248C, strain rpa49, stronger effect = lower value 1.06 | S. cerevisiae deletion strains, locus YNL250W, strain rad50, stronger effect = lower value 0.975 | S. cerevisiae deletion strains, locus YNL271C, strain bni1, stronger effect = lower value 0.983 | S. cerevisiae deletion strains, locus YNL298W, strain CLA4, stronger effect = lower value 0.966 | S. cerevisiae deletion strains, locus YNL307C, strain MCK1, stronger effect = lower value 0.955 | S. cerevisiae deletion strains, locus YNL322C, strain KRE1 (second series), stronger effect = lower value 0.998 | S. cerevisiae deletion strains, locus YNL322C, strain KRE1, stronger effect = lower value 0.994 and 0.983 | S. cerevisiae deletion strains, locus YNR049C, strain mso1, stronger effect = lower value 1.02 | S. cerevisiae deletion strains, locus YNR052C, strain pop2, stronger effect = lower value 0.992 | S. cerevisiae deletion strains, locus YOL006C, strain TOP1, stronger effect = lower value 0.927 | S. cerevisiae deletion strains, locus YOL012C, strain htz1 0.863 | S. cerevisiae deletion strains, locus YOL147C, strain pex11, stronger effect = lower value 0.991 | S. cerevisiae deletion strains, locus YOR001W, strain rrp6, stronger effect = lower value 1.01 | S. cerevisiae deletion strains, locus YOR061W, strain CKA2, stronger effect = lower value 0.988 | S. cerevisiae deletion strains, locus YOR069W, strain VPS5, stronger effect = lower value 0.983 | S. cerevisiae deletion strains, locus YOR070C, strain gyp1, stronger effect = lower value 0.982 | S. cerevisiae deletion strains, locus YOR080W, strain dia2, stronger effect = lower value 1.01 | S. cerevisiae deletion strains, locus YOR083W, strain WHI5 (second series), stronger effect = lower value 0.998 | S. cerevisiae deletion strains, locus YOR083W, strain WHI5, stronger effect = lower value 0.988 | S. cerevisiae deletion strains, locus YOR106W, strain vam3, stronger effect = lower value 1 | S. cerevisiae deletion strains, locus YOR136W, strain idh2, stronger effect = lower value 0.981 | S. cerevisiae deletion strains, locus YOR144C, strain elg1, stronger effect = lower value 0.989 | S. cerevisiae deletion strains, locus YOR184W, strain ser1, stronger effect = lower value 0.939 | S. cerevisiae deletion strains, locus YOR231W, strain MKK1, stronger effect = lower value 0.988 | S. cerevisiae deletion strains, locus YOR265W, strain rbl2, stronger effect = lower value 1.01 | S. cerevisiae deletion strains, locus YOR270C, strain vph1, stronger effect = lower value 0.969 | S. cerevisiae deletion strains, locus YOR290C, strain snf2, stronger effect = lower value 0.978 | S. cerevisiae deletion strains, locus YOR316C, strain cot1, stronger effect = lower value 0.98 | S. cerevisiae deletion strains, locus YPL051W, strain arl3, stronger effect = lower value 0.987 | S. cerevisiae deletion strains, locus YPL055C, strain LGE1, stronger effect = lower value 1.01 | S. cerevisiae deletion strains, locus YPL078C, strain atp4, stronger effect = lower value 0.969 | S. cerevisiae deletion strains, locus YPL106C, strain sse1, stronger effect = lower value 1.04 | S. cerevisiae deletion strains, locus YPL240C, strain hsp82, stronger effect = lower value 1 | S. cerevisiae deletion strains, locus YPL241C, strain CIN2, stronger effect = lower value 0.978 and 0.994 | S. cerevisiae deletion strains, locus YPL256C, strain CLN2, stronger effect = lower value 1 | S. cerevisiae deletion strains, locus YPR119W, strain clb2, stronger effect = lower value 0.989 | S. cerevisiae deletion strains, locus YPR141C, strain kar3, stronger effect = lower value 0.98 | S. cerevisiae deletion strains, locus YPR163C, strain tif3, stronger effect = lower value 0.989 | S. cerevisiae deletion strains, locus YPR167C, strain met16, stronger effect = lower value 0.986 | S. cerevisiae deletion strains, strain wtn01, stronger effect = lower value 0.984 | S. cerevisiae strains, strain wild type, stronger effect = lower value 1
